The list is not random: actives were taken first. Their share in the collection is about 2.1%.
LDHA inh: qHTS assay for inhibitors of human lactate dehydrogenase; L-lactate dehydrogenase A chain (Homo sapiens), P00338; purified LDHA, NADH/diaphorase-resazurin fluorescence; hits give low values; activity change, % (values are at about 110 or 230 µM); 480,000 tested, 0.15% active; in the data active = activity change below about -30%;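 also: plate controls were DMSO wells for no effect and wells without enzyme for full effect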
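Remaining NADH was detected by diaphorase (0.133 mg/mL) converting 37 µM resazurin to fluorescent resorufin, read at 0 and 20 minutes. The preceding 5-minute room-temperature reaction used 2 nM LDHA, 0.2 mM sodium pyruvate and 0.06 mM NADH at pH 7.4.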
D2 antagonist: HTS Assay for Allosteric Antagonists of the Human D2 Dopamine Receptor: Primary Screen for Antagonists | inhibition, % at 10 µM | HEK293 TREx D2 cells, calcium flux, dopamine EC80 | D(2) dopamine receptor (Homo sapiens), P14416 | 340,000 tested, 2% active | AID 485344, 2010; in the data active = inhibition above about 30%; inactive = below that, where a call was filed; also: 0% is about no effect
Target sequence (P14416 whole entry, looked up): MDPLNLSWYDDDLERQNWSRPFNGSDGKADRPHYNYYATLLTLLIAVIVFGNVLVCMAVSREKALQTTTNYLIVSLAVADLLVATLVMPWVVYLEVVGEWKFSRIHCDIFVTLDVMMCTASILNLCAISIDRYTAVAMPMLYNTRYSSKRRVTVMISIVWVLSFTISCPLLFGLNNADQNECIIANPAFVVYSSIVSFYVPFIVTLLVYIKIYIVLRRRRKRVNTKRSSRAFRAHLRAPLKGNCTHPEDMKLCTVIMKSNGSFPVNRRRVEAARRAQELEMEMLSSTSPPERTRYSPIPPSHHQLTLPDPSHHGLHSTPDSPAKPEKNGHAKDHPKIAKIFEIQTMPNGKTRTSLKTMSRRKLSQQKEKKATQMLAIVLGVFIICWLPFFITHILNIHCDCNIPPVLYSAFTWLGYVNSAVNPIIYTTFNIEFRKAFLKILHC
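Measurement of antagonist activity uses fluorescent calcium dye in inducible HEK293 T-REx D2 cells: 10 s baseline, compound addition with 180 s read, EC80 dopamine addition with a further 180 s read.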
D2 PAM-1: HTS Assay for Positive Allosteric Modulators of the Human D2 Dopamine Receptor: Primary Screen for Potentiators | D(2) dopamine receptor (Homo sapiens), P14416 | HEK293 T-REx D2, calcium flux, EC20 dopamine potentiation | potentiation, % at 10 µM | 340,000 tested, 0.34% active | AID 485347, 2010;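 active = potentiation over 3 SD above the plate norm, cut at about 30% in these data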; also: 0% is about no effect
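Primary screen. Calcium kinetics in induced HEK293 T-REx D2 cells: compound pre-addition 180 s, EC20 dopamine, 180 s more.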
D2 ag-1: Beta-Arrestin HTS for Positive Allosteric Modulators of the Human D2 Dopamine Receptor: Agonists; D(2) dopamine receptor (Homo sapiens), P14416; DiscoveRx PathHunter D2 beta-arrestin, luminescence, 90 min; 100% = 57 uM dopamine signal; activation, % (test concentration not listed); 360,000 tested, 0.084% active; AID 624465, 2012; in the data active = activation above about 40%
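Agonist mode: compounds alone added to overnight-plated D2 PathHunter cells for 90 min at 37 C, with 57 uM final dopamine (EC100) defining full response. Beta-arrestin recruitment detected by chemiluminescent reagent, read after 1 h at ambient temperature.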
D2 ag-2: HTS Assay for Allosteric Agonists of the Human D2 Dopamine Receptor: Primary Screen for Agonists | activation, % at 2 µM | D(2) dopamine receptor (Homo sapiens), P14416 | 340,000 tested, 0.53% active | AID 485358, 2010 | HEK293 T-REx D2 cells, calcium flux agonist mode;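 active = activation over 3 SD above normal in the single-dose calcium agonist read, cut at about 30% in these data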; also: 0% is about no effect
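In this primary screen, compounds producing a positive calcium signal within 180 s of addition to tetracycline-induced, force-coupled HEK293 Trex D2 cells are flagged; cells are dye-loaded with a no-wash calcium kit beforehand.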
D2 PAM-2: Beta-Arrestin HTS for Positive Allosteric Modulators of the Human D2 Dopamine Receptor: Potentiators. D(2) dopamine receptor (Homo sapiens), P14416. DiscoveRx D2 beta-arrestin cells, luminescence, 90 min; 100% = 57 uM dopamine signal. potentiation, % (concentration not given with the values). 360,000 tested, 0.23% active. AID 624464, 2012; in the data active = potentiation above about 50%
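D2 cells co-treated with compound plus 50 nM dopamine (EC20) for 90 min at 37 deg C to detect potentiation. Beta-arrestin recruitment was read as enzyme-fragment luminescence after 1 h at ambient temperature. Full response was set by 57 uM dopamine.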
* marks the source's active call; other numbers are inactive results; . = no result shown.

SMILES	LDHA inh	D2 antagonist	D2 PAM-1	D2 ag-1	D2 ag-2	D2 PAM-2
O=C(NCCC(=O)N1CCC2(CC1)NCCc1[nH]cnc12)c1ccc(Br)cc1	-1.3	32.0*	-0.4	-0.7	0.6	-5.4
CCN1CCN(CC(=O)N/N=C/c2cc(Br)cs2)CC1	-30.2*	-2.2	9.2	-6.4	-1.3	-33.5
CC(=O)OCc1cnc(C)c2oc(=O)c(-c3nc(-c4ccccc4)no3)cc12	4.9	.	.	.	.	.
COc1cc(/C=C(/C#N)c2ccccn2)ccc1OCc1cccc(C(F)(F)F)c1	8.2	.	.	.	.	.
COC(=O)c1sc2nc3c(cc2c1N)C(=O)CC(C)(C)C3	-1.2	15.7	1.8	-1.8	-0.4	-27.9
CCCc1nc2c(=O)n(C)c(=O)nc-2n(C)n1	40.5	-6.4	-2.1	54.3*	0.4	29.9
O=C(COC(=O)c1cc(=O)c2ccccc2o1)Nc1ccc(Cl)cc1	-3.2	.	.	.	.	.
O=[N+]([O-])c1ccc(O)c(/C=N/Nc2nn[nH]n2)c1	-46.0*	24.8	14.7	-4.5	1.0	-20.2
Cc1nc(-c2cccs2)c(CC(=O)N2CCc3ccccc3C2)s1	4.5	.	.	.	.	.
C=CCn1c(-c2csc(-c3ccccc3)n2)n[nH]c1=S	-6.2	-27.5	48.4*	-4.0	0.3	-15.4
Cc1noc(NS(=O)(=O)c2ccc(NC(=O)CC34CC5CC(CC(Br)(C5)C3)C4)cc2)c1C	-45.7*	1.1	2.5	0.2	0.6	10.1
O=C(CSc1nc2cc(Cl)ccc2s1)NC1CCCCCCC1	6.6	.	.	.	.	.
CCCSc1ccc([C@@H]2[C@H]3C(=O)N(C)C(=O)[C@H]3[C@]3(C(=O)OC)CCCN23)cc1OC	-0.8	.	.	-2.0	.	-2.7
CCOc1ccc(NC(=O)/C(C#N)=C/c2ccc(N3CCCC3)c(C)c2)cc1	-8.7	38.4*	-3.5	5.8	32.5*	6.1
CCCNc1c(NC(=O)NCC2CCC(C(=O)OCC)CC2)c(=O)oc2ccccc12 (stereo not drawn)	3.7	.	.	.	.	.
COc1ccc(CCNC(=O)Cc2c(C)c3c(OC)cc(OC)cc3oc2=O)cc1	6.4	.	.	.	.	.
Cc1ccc(C2C(C#N)=C(N)Oc3cc(N)ccc32)cc1 (stereo not drawn)	-7.3	10.5	0.3	-0.4	-0.4	-0.4
CC(=O)[C@@H]1[C@@H](C(=O)c2ccccc2)[C@]2(C(=O)Nc3ccccc32)[C@H]2C=Cc3cc(F)ccc3N12	5.6	7.1	11.8	-2.1	1.8	-4.1
O=S(=O)(c1ccc(Cl)cc1)N1CCN(c2ncccn2)CC1	-4.1	-24.5	4.3	-10.2	0.6	-2.7
O=C(COC(=O)c1cc([N+](=O)[O-])ccc1N1CCOCC1)Nc1ccc(Cl)cc1	-3.7	41.8*	-8.1	1.9	0.6	-27.5
CCn1c(CNC(=O)C23CC4CC(CC(C4)C2)C3)nnc1SCC(=O)Nc1nnc(C)s1	-4.6	0.2	43.4*	-1.2	0.2	1.5
COc1cc(C(=O)NC2CCN(Cc3ccccc3)CC2)cc(Cl)c1OC	-5.1	88.9*	-24.0	-0.9	-0.3	-25.7
COc1ccc([N+](=O)[O-])cc1NC(=O)CC(c1ccccc1)c1ccccc1	-6.1	.	.	-2.8	.	-0.5
O=C(/C=C/c1cccc([N+](=O)[O-])c1)NCC1CCCO1 (stereo not drawn)	-3.6	60.4*	1.3	-1.3	-1.2	-33.1
CC(CN1c2ccccc2Sc2ccccc21)N(C)C (stereo not drawn)	-1.6	54.1*	-26.2	-6.0	0.9	-17.2
COc1cc(C(=O)N/N=C(\C)Cc2ccccc2)cc(OC)c1OC	-5.7	.	.	1.2	.	-6.5
CCCN1CCC(NC(=O)c2cccc(Oc3ccccc3)c2)CC1	-2.1	8.4	-3.8	-4.6	-0.6	-34.5
Cc1cccc(C)c1NC(=O)CN1C(=O)C2CC=CCC2C1=O (stereo not drawn)	0.0	56.9*	-4.2	-5.6	0.0	1.0
C=CCSc1nc2c(c(=O)[nH]c(=O)n2C)n1CCOC	-19.3	.	.	.	.	.
CC(=O)N1CCc2cc(C(=O)CN3CCN(c4ccccc4F)CC3)ccc21	2.6	-4.5	10.8	-3.6	-0.4	-9.4

Assay outcomes as filed in PubChem BioAssay.
